Experimental data published in the supplement of paper PMC8728848.
This is one part of a sample in which the strongest signals are shown more often than they occur.

Key:
Assay in all cases: glycan array binding signal (z-score within array); higher = stronger binding
[1] = test system: GlcNAc(b1-2)Man(a1-3)[GlcNAc(b1-2)Man(a1-6)]Man(b1-4)GlcNAc(b1-4)GlcNAc; conditions: glycan notation: IUPAC condensed, linker removed
Summary of the method: (§1)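 Glycan array binding is given as a within-array Z-score, which can be read as non-binding when negative. The arrays, 3228 of them, came from the Consortium for Functional Glycomics database and were retained only where the protein sequence was available. Z-scores were averaged across arrays of the same protein sequence at different concentrations or buffers and across linkers.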

[2] = test system: GlcNAc(b1-2)Man(a1-3)[GlcNAc(b1-4)][GlcNAc(b1-2)Man(a1-6)]Man(b1-4)GlcNAc(b1-4)[Fuc(a1-6)]GlcNAc; conditions: glycan notation: IUPAC condensed, linker removed
Summary of the method: as §1

[3] = test system: GlcNAc(b1-2)[GlcNAc(b1-4)]Man(a1-3)[GlcNAc(b1-4)][GlcNAc(b1-2)Man(a1-6)]Man(b1-4)GlcNAc(b1-4)GlcNAc; conditions: glycan notation: IUPAC condensed, linker removed; mutation: R125K
Summary of the method: as §1

[4] = test system: GlcNAc(b1-2)[GlcNAc(b1-6)]Man(a1-6)[GlcNAc(b1-2)Man(a1-3)][GlcNAc(b1-4)]Man(b1-4)GlcNAc(b1-4)GlcNAc; conditions: glycan notation: IUPAC condensed, linker removed
Summary of the method: as §1

[5] = test system: GlcNAc(b1-2)[GlcNAc(b1-6)]Man(a1-6)[GlcNAc(b1-4)][GlcNAc(b1-2)Man(a1-3)]Man(b1-4)GlcNAc(b1-4)GlcNAc; conditions: glycan notation: IUPAC condensed, linker removed; mutation: R125K
Summary of the method: as §1

[6] = test system: GlcNAc(b1-3)Gal(b1-4)GlcNAc(b1-3)Gal(b1-4)GlcNAc(b1-2)[GlcNAc(b1-3)Gal(b1-4)GlcNAc(b1-3)Gal(b1-4)GlcNAc(b1-6)]Man(a1-6)[GlcNAc(b1-3)Gal(b1-4)GlcNAc(b1-3)Gal(b1-4)GlcNAc(b1-2)Man(a1-3)]Man(b1-4)GlcNAc(b1-4)[Fuc(a1-6)]GlcNAc; conditions: glycan notation: IUPAC condensed, linker removed
Summary of the method: as §1

[7] = test system: GlcNAc(b1-3)Gal(b1-4)GlcNAc(b1-3)Gal(b1-4)GlcNAc(b1-3)Gal(b1-4)GlcNAc(b1-2)Man(a1-3)[GlcNAc(b1-3)Gal(b1-4)GlcNAc(b1-3)Gal(b1-4)GlcNAc(b1-3)Gal(b1-4)GlcNAc(b1-2)Man(a1-6)]Man(b1-4)GlcNAc(b1-4)[Fuc(a1-6)]GlcNAc; conditions: glycan notation: IUPAC condensed, linker removed
Summary of the method: as §1

[8] = test system: GlcNAc(b1-3)Gal(b1-4)GlcNAc(b1-3)Gal(b1-4)GlcNAc(b1-3)Gal(b1-4)GlcNAc(b1-3)Gal(b1-4)GlcNAc(b1-2)Man(a1-3)[GlcNAc(b1-3)Gal(b1-4)GlcNAc(b1-3)Gal(b1-4)GlcNAc(b1-3)Gal(b1-4)GlcNAc(b1-3)Gal(b1-4)GlcNAc(b1-2)Man(a1-6)]Man(b1-4)GlcNAc(b1-4)GlcNAc; conditions: glycan notation: IUPAC condensed, linker removed; mutation: R125K
Summary of the method: as §1

[9] = test system: GlcNAc(b1-2)Gal(b1-3)GalNAc; conditions: glycan notation: IUPAC condensed, linker removed
Summary of the method: as §1

GlcNAc(b1-3)Gal = conditions: glycan notation: IUPAC condensed, linker removed
Summary of the method: as §1

[10] = test system: GlcNAc(b1-3)Gal(b1-4)GlcNAc(b1-3)Gal(b1-4)GlcNAc; conditions: glycan notation: IUPAC condensed, linker removed
Summary of the method: as §1

[11] = test system: GlcNAc(a1-6)Gal(b1-4)GlcNAc; conditions: glycan notation: IUPAC condensed, linker removed; mutation: D138V, E140I
Summary of the method: as §1

[12] = test system: GlcNAc(b1-3)Gal(b1-4)GlcNAc; conditions: glycan notation: IUPAC condensed, linker removed
Summary of the method: as §1

[13] = test system: GlcNAc(b1-2)Man(a1-3)[GlcNAc(b1-4)][GlcNAc(b1-2)Man(a1-6)]Man(b1-4)GlcNAc(b1-4)GlcNAc; conditions: glycan notation: IUPAC condensed, linker removed
Summary of the method: as §1

GlcNAc(b1-3)Gal(b1-4)Glc = conditions: glycan notation: IUPAC condensed, linker removed
Summary of the method: as §1

[14] = test system: GlcNAc(b1-3)Gal(b1-4)GlcNAc(b1-2)[GlcNAc(b1-3)Gal(b1-4)GlcNAc(b1-6)]Man(a1-6)[GlcNAc(b1-3)Gal(b1-4)GlcNAc(b1-2)Man(a1-3)]Man(b1-4)GlcNAc(b1-4)GlcNAc; conditions: glycan notation: IUPAC condensed, linker removed
Summary of the method: as §1

[15] = test system: GlcNAc(b1-3)Gal(b1-4)GlcNAc(b1-3)Gal(b1-4)GlcNAc(b1-2)Man(a1-3)[GlcNAc(b1-3)Gal(b1-4)GlcNAc(b1-3)Gal(b1-4)GlcNAc(b1-2)Man(a1-6)]Man(b1-4)GlcNAc(b1-4)[Fuc(a1-6)]GlcNAc; conditions: glycan notation: IUPAC condensed, linker removed
Summary of the method: as §1

[16] = test system: GlcNAc(b1-3)Gal(b1-4)GlcNAc(b1-3)Gal(b1-4)GlcNAc(b1-3)Gal(b1-4)GlcNAc(b1-2)Man(a1-3)[GlcNAc(b1-3)Gal(b1-4)GlcNAc(b1-3)Gal(b1-4)GlcNAc(b1-3)Gal(b1-4)GlcNAc(b1-2)Man(a1-6)]Man(b1-4)GlcNAc(b1-4)GlcNAc; conditions: glycan notation: IUPAC condensed, linker removed
Summary of the method: as §1

[17] = test system: GlcNAc(b1-3)Gal(b1-4)GlcNAc(b1-3)Gal(b1-4)GlcNAc(b1-3)Gal(b1-4)GlcNAc(b1-2)[GlcNAc(b1-3)Gal(b1-4)GlcNAc(b1-3)Gal(b1-4)GlcNAc(b1-3)Gal(b1-4)GlcNAc(b1-6)]Man(a1-6)[GlcNAc(b1-3)Gal(b1-4)GlcNAc(b1-3)Gal(b1-4)GlcNAc(b1-3)Gal(b1-4)GlcNAc(b1-2)Man(a1-3)]Man(b1-4)GlcNAc(b1-4)[Fuc(a1-6)]GlcNAc; conditions: glycan notation: IUPAC condensed, linker removed
Summary of the method: as §1

[18] = test system: GlcNAc(b1-2)Man(a1-3)[GlcNAc(b1-2)Man(a1-6)]Man(b1-4)GlcNAc(b1-4)[Fuc(a1-6)]GlcNAc; conditions: glycan notation: IUPAC condensed, linker removed
Summary of the method: as §1

Neurocan (Homo sapiens), O14594, sequence (O14594 other isoform, or with tags, fused parts or gaps): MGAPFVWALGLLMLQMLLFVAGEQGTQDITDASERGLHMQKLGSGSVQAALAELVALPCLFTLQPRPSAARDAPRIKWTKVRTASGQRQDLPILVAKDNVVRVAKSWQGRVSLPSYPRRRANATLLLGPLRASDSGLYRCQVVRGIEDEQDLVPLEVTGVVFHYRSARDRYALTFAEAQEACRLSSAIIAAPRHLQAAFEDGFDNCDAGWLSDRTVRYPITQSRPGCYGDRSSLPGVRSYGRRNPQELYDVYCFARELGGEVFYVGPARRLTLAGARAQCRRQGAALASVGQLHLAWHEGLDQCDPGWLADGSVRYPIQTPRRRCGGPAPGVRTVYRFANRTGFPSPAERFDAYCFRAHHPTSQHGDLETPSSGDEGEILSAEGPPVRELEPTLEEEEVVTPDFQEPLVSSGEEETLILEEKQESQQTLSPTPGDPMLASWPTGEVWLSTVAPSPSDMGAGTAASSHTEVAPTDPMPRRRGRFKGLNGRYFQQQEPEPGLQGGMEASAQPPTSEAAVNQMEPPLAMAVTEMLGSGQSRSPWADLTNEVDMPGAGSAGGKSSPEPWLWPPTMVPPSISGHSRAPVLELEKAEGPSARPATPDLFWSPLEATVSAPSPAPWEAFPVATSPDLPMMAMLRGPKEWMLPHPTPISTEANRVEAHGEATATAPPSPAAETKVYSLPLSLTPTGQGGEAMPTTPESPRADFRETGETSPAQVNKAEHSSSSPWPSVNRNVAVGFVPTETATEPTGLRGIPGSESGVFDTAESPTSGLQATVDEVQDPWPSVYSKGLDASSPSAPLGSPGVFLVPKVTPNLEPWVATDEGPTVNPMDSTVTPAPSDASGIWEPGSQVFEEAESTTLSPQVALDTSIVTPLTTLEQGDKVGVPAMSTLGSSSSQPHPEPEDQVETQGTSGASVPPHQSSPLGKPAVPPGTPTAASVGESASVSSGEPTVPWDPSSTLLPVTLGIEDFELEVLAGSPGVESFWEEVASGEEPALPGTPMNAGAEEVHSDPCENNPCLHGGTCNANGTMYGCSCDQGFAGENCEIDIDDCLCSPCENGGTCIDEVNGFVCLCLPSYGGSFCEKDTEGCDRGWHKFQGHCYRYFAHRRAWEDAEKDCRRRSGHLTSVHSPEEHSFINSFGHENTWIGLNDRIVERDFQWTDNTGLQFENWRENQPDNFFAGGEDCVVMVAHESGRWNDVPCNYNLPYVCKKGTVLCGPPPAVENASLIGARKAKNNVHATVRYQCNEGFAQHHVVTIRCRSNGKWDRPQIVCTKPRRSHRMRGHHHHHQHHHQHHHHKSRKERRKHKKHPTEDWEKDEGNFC
PILRb (Mus musculus), Q2YSF2, sequence (Q2YSF2 entry or part of it): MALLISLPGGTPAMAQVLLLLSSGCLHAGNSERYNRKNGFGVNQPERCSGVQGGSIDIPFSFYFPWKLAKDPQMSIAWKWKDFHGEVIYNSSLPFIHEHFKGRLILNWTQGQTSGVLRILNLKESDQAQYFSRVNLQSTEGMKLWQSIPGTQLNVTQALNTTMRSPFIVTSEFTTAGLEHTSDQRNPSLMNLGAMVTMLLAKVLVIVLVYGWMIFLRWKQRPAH
Avaren (Actinomycete K97), sequence (chain, as listed by the source): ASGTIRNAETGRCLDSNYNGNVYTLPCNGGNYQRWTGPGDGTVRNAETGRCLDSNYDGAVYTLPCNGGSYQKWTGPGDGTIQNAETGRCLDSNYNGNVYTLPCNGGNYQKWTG
6RG (Lolium perenne), sequence (chain, as listed by the source): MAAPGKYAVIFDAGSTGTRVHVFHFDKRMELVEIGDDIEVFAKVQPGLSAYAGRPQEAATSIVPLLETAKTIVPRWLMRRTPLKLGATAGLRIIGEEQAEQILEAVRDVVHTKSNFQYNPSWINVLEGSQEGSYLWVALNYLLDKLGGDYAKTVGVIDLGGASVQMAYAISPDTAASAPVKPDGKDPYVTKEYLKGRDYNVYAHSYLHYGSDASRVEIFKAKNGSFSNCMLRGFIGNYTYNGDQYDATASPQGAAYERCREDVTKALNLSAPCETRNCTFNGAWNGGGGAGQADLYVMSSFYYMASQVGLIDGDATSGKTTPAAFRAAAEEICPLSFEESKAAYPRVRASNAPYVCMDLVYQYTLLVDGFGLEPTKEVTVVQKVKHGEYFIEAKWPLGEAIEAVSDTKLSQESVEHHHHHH
CHT (Homo sapiens), sequence (chain, as listed by the source): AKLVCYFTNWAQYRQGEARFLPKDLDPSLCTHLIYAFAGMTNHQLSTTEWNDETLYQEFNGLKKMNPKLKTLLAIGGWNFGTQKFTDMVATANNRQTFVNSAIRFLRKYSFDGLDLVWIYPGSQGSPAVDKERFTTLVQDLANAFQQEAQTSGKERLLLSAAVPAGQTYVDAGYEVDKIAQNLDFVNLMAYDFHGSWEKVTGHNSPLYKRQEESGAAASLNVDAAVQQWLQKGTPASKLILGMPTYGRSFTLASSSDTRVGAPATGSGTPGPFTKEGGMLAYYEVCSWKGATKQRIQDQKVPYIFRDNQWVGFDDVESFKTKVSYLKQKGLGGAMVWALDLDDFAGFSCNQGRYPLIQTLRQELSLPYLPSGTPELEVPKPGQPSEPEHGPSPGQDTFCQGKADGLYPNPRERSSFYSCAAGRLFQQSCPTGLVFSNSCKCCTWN
SRLC (Mus musculus), Q8VIF6, sequence (Q8VIF6 other isoform, or with tags, fused parts or gaps): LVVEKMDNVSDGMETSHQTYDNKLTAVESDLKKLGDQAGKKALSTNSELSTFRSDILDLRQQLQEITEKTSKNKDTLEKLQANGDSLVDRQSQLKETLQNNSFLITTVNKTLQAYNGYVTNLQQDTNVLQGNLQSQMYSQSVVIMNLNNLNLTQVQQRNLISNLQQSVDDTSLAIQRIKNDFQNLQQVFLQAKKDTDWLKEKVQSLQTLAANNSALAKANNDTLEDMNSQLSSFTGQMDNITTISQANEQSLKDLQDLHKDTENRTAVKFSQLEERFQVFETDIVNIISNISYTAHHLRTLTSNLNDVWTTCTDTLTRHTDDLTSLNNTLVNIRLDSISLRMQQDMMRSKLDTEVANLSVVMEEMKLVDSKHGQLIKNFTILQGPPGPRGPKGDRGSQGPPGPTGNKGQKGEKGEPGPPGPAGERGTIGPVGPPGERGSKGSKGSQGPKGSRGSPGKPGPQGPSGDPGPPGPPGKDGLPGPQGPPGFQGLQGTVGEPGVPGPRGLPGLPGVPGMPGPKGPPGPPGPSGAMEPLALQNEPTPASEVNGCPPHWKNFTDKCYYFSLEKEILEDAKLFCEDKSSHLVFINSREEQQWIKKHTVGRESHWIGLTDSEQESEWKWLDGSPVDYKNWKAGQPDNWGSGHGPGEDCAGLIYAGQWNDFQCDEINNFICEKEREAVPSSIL
C3b (Homo sapiens), P01024, sequence (P01024 23-667): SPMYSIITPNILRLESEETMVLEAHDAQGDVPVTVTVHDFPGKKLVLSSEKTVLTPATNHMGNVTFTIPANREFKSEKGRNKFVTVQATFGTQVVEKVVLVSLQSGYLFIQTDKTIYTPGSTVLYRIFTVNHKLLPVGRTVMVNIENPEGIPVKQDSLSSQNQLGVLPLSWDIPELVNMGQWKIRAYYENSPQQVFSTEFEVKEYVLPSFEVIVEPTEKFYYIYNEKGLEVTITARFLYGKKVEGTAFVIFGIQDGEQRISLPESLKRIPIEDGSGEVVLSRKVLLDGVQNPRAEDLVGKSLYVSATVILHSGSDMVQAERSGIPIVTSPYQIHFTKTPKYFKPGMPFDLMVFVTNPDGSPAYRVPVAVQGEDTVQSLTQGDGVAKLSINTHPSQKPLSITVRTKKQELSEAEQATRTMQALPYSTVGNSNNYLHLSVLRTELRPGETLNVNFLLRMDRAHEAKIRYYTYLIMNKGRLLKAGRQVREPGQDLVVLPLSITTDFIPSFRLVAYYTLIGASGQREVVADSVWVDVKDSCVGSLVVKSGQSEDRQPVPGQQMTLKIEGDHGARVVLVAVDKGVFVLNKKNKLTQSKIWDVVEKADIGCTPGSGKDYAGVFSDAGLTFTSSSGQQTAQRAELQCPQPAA
Regenerating Gene IV (Homo sapiens), Q9BYZ8, sequence (Q9BYZ8 whole entry, looked up): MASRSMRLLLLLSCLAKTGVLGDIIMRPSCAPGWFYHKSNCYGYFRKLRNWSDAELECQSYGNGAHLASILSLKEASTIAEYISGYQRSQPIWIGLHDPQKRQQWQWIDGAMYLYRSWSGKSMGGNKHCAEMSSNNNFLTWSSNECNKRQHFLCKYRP
wLAT-1A (Homo sapiens), Q01650, sequence (Q01650 whole entry): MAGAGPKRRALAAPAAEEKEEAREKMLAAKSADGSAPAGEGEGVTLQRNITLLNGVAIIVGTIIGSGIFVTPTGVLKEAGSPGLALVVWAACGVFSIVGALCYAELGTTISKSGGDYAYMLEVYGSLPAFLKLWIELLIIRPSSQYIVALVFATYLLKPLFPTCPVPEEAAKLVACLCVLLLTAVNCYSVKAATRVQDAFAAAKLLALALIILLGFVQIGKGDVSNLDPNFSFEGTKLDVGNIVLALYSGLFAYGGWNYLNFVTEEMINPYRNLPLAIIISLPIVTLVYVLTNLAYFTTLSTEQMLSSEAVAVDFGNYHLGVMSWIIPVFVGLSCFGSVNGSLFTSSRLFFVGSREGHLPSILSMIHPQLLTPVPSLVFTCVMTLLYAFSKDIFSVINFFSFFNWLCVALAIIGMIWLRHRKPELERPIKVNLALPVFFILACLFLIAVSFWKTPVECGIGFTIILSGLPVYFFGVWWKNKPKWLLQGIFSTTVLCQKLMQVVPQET

With Siglec-8 (Homo sapiens), Q9NYZ4 as the substance, how does the “glycan array binding signal (z-score)” value [1] read?
Its value is -0.041.

And the “glycan array binding signal (z-score)” value [2]?
The value was 0.376.

And the “glycan array binding signal (z-score)” value [3]?
Its value is 5.14.

What about the “glycan array binding signal (z-score)” value [4] of the same substance?
Its value is -0.061.

What about the “glycan array binding signal (z-score)” value [5] of the same substance?
Its value is -0.415.

What about the “glycan array binding signal (z-score)” value [6] of the same substance?
Its value is 0.434.

And the “glycan array binding signal (z-score)” value [7]?
Its value is 0.693.

What about the “glycan array binding signal (z-score)” value [8] of the same substance?
Its value is -0.017.

For C3b (Homo sapiens), P01024, which “glycan array binding signal (z-score)” value [9] is on record?
The value was -0.291.

With “Regenerating Gene IV (Homo sapiens), Q9BYZ8” as the substance, how does the “glycan array binding signal (z-score)” value (GlcNAc(b1-3)Gal) read?
Its value is -0.345.

For SRLC (Mus musculus), Q8VIF6, which “glycan array binding signal (z-score)” value [10] is on record?
Its value is -0.205.

CHT (Homo sapiens) was tested. Which “glycan array binding signal (z-score)” value [11] did it give?
The value was -0.177.

For Neurocan (Homo sapiens), O14594, which “glycan array binding signal (z-score)” value [1] is on record?
Its value is -0.834.

And the “glycan array binding signal (z-score)” value [12]?
The value was -1.33.

What about the “glycan array binding signal (z-score)” value (GlcNAc(b1-3)Gal) of the same substance?
The value was -0.097.

With Avaren (Actinomycete K97) as the substance, how does the “glycan array binding signal (z-score)” value [13] read?
Its value is -0.134.

What about the “glycan array binding signal (z-score)” value [6] of the same substance?
The value was -0.046.

How did the “glycan array binding signal (z-score)” value [10] turn out when 6RG (Lolium perenne) was run?
Its value is -0.272.

wLAT-1A (Homo sapiens), Q01650 was tested. Which “glycan array binding signal (z-score)” value (GlcNAc(b1-3)Gal(b1-4)Glc) did it give?
The value was -0.411.

MpAFP RI GFP (Marinomonas primoryensis) was tested. Which “glycan array binding signal (z-score)” value [14] did it give?
The value was 5.77.

And the “glycan array binding signal (z-score)” value [15]?
The value was 2.86.

And the “glycan array binding signal (z-score)” value [6]?
Its value is 1.29.

And the “glycan array binding signal (z-score)” value [16]?
The value was 4.26.

And the “glycan array binding signal (z-score)” value [17]?
The value was 1.39.

For PILRb (Mus musculus), Q2YSF2, which “glycan array binding signal (z-score)” value [18] is on record?
Its value is 0.569.

What about the “glycan array binding signal (z-score)” value [12] of the same substance?
Its value is -0.214.
